Pf growth 48h: P. falciparum growth inhibition at 48 hours (one generation). P. falciparum luciferase growth in erythrocytes, 48 h. Potency, µM (top dose mostly 28.7 µM), inactives show top-dose activity change, negative = inhibition, hits mostly inhibitors. 310,000 compounds, 5.9% hits. AID 504832; also: % is scaled to controls: 0 for no effect and ±100 for the full control effect
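Here the parasites carry a stable luciferase gene and grow inside erythrocytes in Albumax-based RPMI medium with compound for one erythrocytic cycle. Activity is scored as loss of luminescent signal.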
Pf growth 96h: inhibits malaria parasite growth, 96 h | P. falciparum luciferase reporter growth, 96 h | Potency, µM (doses to about 28.7 µM), without a hit: at the top dose activity change, negative = inhibition, most hits filed as inhibitors | 320,000 compounds, 6.9% hits; also: % is scaled to controls: 0 for no effect and ±100 for the full control effect
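96 h incubation, 37 C, 5% CO2, of luciferase-reporter P. falciparum-infected RBCs (2% hematocrit, 0.05% parasitemia final) with test compounds; endpoint luminescence.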
SARS PLpro yeast: blocks SARS-CoV papain-like protease in a yeast assay; Potency, µM (titrated, usually from 32.9 µM), for the others: top-dose activity, positive = growth rescue, most hits filed as activators; S. cerevisiae expressing SARS-CoV PLpro, growth rescue; 330,000 compounds, 0.19% hits; AID 485353; calls by dose curve; also: 0% is about no effect; nearly all actives have a fitted effect of over 55% in size
AmpC no deterg: inhibitors of E. coli AmpC beta-lactamase without detergent; AID 485341; 330,000 compounds, 0.52% hits; AmpC nitrocefin hydrolysis, absorbance 480 nm, 0.0001% Triton; Potency, µM (doses to about 57.1 µM), without a hit: top-dose activity change, negative = inhibition, usual class: inhibitors; P00811;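 also: plate controls were no compound for no effect and no enzyme for full effect; nearly all actives have a fitted effect of over 20% in size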
Target sequence (P00811 whole entry, looked up): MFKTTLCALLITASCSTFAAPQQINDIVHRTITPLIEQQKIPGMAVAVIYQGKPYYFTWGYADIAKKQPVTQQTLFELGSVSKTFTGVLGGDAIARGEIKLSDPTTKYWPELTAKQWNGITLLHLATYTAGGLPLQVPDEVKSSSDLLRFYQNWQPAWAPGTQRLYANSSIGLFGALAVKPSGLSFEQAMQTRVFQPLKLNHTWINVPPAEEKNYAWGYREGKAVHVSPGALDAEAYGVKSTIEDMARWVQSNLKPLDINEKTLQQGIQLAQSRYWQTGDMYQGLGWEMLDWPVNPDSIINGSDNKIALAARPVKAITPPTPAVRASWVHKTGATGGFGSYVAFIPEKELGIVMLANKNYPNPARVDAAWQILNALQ
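20 mM phosphate pH 7.0 + 0.01% (detergent screen) or 0.0001% Triton X-100; 5.3 nM AmpC reagent; cpd preinc 15 min RT; nitrocefin (800 uM stock) to start; A480 q20 s × 4 min; Activity was normalised to no-enzyme and no-compound control wells.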
AmpC inh detg: AmpC beta-lactamase inhibition with detergent present. Potency, µM (doses to about 114 µM), inactives show top-dose activity change, negative = inhibition, most hits filed as inhibitors. P00811. 370,000 compounds, 0.041% hits. AID 485294. AmpC hydrolysis of nitrocefin, absorbance 480 nm, 0.01% Triton;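 also: 0% = no-compound wells and -100% = no-enzyme wells; nearly all actives have a fitted effect of over 25% in size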
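AmpC (5.3 nM in the dispensed reagent) in 20 mM phosphate pH 7.0 with 0.01% (detergent screen) or 0.0001% Triton X-100 was preincubated with compounds for 15 min at room temperature. Nitrocefin was then added from an 800 uM solution, and hydrolysis was followed at 480 nm.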
Sm TGR block: inhibitors of Schistosoma mansoni thioredoxin glutathione reductase | Potency, µM (titrated, usually from 114 µM), inactives show at the highest dose activity change, negative = inhibition, actives largely listed as inhibitors | Q962Y6 | AID 485364 | purified TGR, DTNB reduction, TNB absorbance 405 nm | 360,000 compounds, 3% hits; also: % is scaled to controls: 0 for no effect and ±100 for the full control effect; nearly all actives have a fitted effect of over 60% in size
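TGR 20 nM + NADPH 100 uM (dispensed conc.), cpd preinc 15 min RT; start with NADPH (500 uM addition) then DTNB (15 mM addition). Kinetic TNB absorbance, 405 nm filter. Four-parameter Hill fit across titration.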
* = called active by the depositor; u = inconclusive; x = no result shown; [ ] = remark or other dose. A selection: hits, their analogues and other compounds. The true share with any hit is near 12%. Unless noted, calls follow the shape of the dose curve; as a rule, active = well fitted curve in the direction sought with a large enough effect; inconclusive = small, poorly fitted or top-dose-only effect, or another doubt; inactive = no such curve, though single readings can be large; an effect the other way counts as inactive or inconclusive. Potency is read from the fitted curve at half-maximal effect.

SMILES	Pf growth 48h	Pf growth 96h	SARS PLpro yeast	AmpC no deterg	AmpC inh detg	Sm TGR block
CCOc1cc(C2NC(=O)CCC2[N+](=O)[O-])cc(Br)c1OCC (centres undefined)	-28.5%[0.00184 µM]	3.1%	1.0%	-3.8%	0.3%	10.1%
Cc1ccc(NC(=O)Cn2nnc(C(=O)NCc3cccs3)c2N)cc1F	40.1%	-22.8%	5.8%	-31.8%	-3.4%	-2.3%
O=C1C(Cl)=C(NCC2CCCO2)C(=O)N1c1ccccc1 (centres undefined)	31.3%	x	-5.2%	-15.3%	2.3%	50.1µM*
CCOc1ccc2oc(C(=O)N3CCN(c4ccccc4OCC)CC3)c(C)c2c1	u	u	2.5%	74.2%	2.4%	6.1%
COc1ccc(N(C)C(=O)c2cc3c(s2)-c2ccc(Cl)cc2S(=O)(=O)C3)c(OC)c1	u	13.1µM*	0.5%	-4.3%	-5.0%	-6.5%
Cc1cccc(NC(=O)CSc2nc3c([nH]c4ccccc43)c(=O)n2C)c1	19.3%	u	0.4%	-2.2%	0.2%	-3.1%
O=P1(Oc2ccccc2)CC=C[C@H](COCc2ccccc2)O1 (some centres undefined)	-3.7%	u	-0.2%	-1.0%	1.8%	4.0%
CC(C)(C)n1nc2c(c1NC(=O)Cc1ccc(F)cc1)CSC2	x	10.4µM*	17.1%	-20.9%	-6.6%	-25.8%
COc1ccc(S(=O)(=O)CCC(=O)Nc2cccc(OC)c2)cc1	29.8%	u	1.6%	4.2%	9.3%	0.5%
COc1ccc(CN2CCN(Cc3ccco3)CC2)c(OC)c1	x	-0.2%	-1.4%	-13.7%	-6.4%	-12.5%
CCOc1cc(C2CC(=O)NC3=C2C(=O)C(C(=O)OC)C(C)C3)cc(Br)c1O (centres undefined)	1.47µM*	23.3%	-0.9%	-21.0%	-1.1%	u
Cc1ccc2c(c1)N(C)/C(=C/c1cccc[n+]1CCO)S2	1.85µM*	15.8%	-1.5%	-0.2%	-14.0%	6.5%
Cc1ccc(NC(=O)Cn2nnc(C(=O)Nc3ccc(C)c(C)c3)c2N)cc1	6.9%	9.28µM*	4.0%	-35.8%	-0.3%	-2.7%
COc1ccc(OCCSc2nc3ccccc3n2CC(=O)O)cc1	-1.6%	x	1.1%	-17.4%	-5.4%	-0.1%
CSc1nnc(-c2cnccn2)n1CCCN1CCCC1=O	0.0%	7.38µM*	-8.7%	-14.0%	-17.2%	2.8%
O=C(CSc1nc2ccccc2s1)N1CCCCC1	129.2%	x	-17.1%	-12.6%	u	-2.0%
O=C(c1cc(-c2ccco2)on1)N1CCc2ccccc2C1	15.8%	x	2.1%	-37.0%	5.5%	12.6µM*
O=C(Nc1cc(Cl)cc(Cl)c1)C1CCC(=O)N1Cc1ccccc1Cl (centres undefined)	9.28µM*	u	-12.9%	21.2%	8.2%	2.8%
O=c1[nH]c(=S)[nH]c(O)c1/C=C1/C=c2ccccc2=N1	-1.1%	25.8%	3.2%	-5.6%	u	u
Cc1ccc(NC(=O)CSc2nnc(C)n3c2cc2sccc23)c(C)c1	x	x	x	x	-7.6%	1.1%
O=C(NCc1ccoc1)c1ccc(NC(=O)c2ccccc2Cl)cc1	1.3%	u	-4.1%	-29.1%	-10.6%	35.5µM*
CCc1ccc(-c2nc(CS(=O)CC(=O)NCc3cccnc3)c(C)o2)cc1 (centres undefined)	43.1%	-9.6%	-0.7%	20.0%	2.3%	39.8µM*
COc1cccc(CNC(=O)c2ccc(NC(=O)N3CC(C)Sc4ccccc43)cc2)c1 (centres undefined)	x	x	x	x	10.2%	5.3%
Cc1cccc(NC(=O)NCCN2C(=O)C3C4C=CC(C4)C3C2=O)c1 (centres undefined)	x	11.7µM*	-5.4%	-4.4%	u	14.1%
Cc1ccc(CN2C(=O)C3CCCN3c3ccc(C#N)cc32)cc1 (centres undefined)	u	1.65µM*	-4.5%	-28.3%	u	-21.9%
COc1cc(/C=C/C(=O)N2CCN(CC(O)COc3ccccc3)CC2)cc(OC)c1OC (centres undefined)	u	4.15µM*	5.1%	148.7%	-4.4%	-26.5%
CC1(C)CC(=O)C=C(c2ccc(Oc3ccccc3)cc2)C1	16.7%	u	3.4%	-24.8%	-6.2%	1.4%
CC(=O)N1CCc2cc(C(=O)CN3CCCCC3)ccc21	x	u	-2.4%	40.6%	-7.5%	u

Screens (PubChem BioAssay)
